{"source": "PubChem BioAssay (Tox21)", "note": "Records with an inconclusive call do not appear. Unmarked numbers belong to inactive results. Unless noted, calls come from the whole dose curve; as a rule, active = well fitted cell-killing curve with a large enough effect in the repeat runs; inconclusive = weak or mixed curves; inactive = no such curve, though single readings can be large or run the other way. % is set by controls: 0 for no effect and ±100 for the full control effect."}
{"experiment": "qHTS assay for small molecule activators of the heat shock response signaling pathway (AID 743210; active = well fitted activation curve with a large enough effect in the signal ratio in the repeat runs, with a control signal flat, not every such curve was filed as active; the % refers to the signal ratio)", "settings": "HeLa HSE-bla reporter, beta-lactamase ratio, 5 h; series mostly up to 62.6 µM; activation: at the top concentration", "procedure,_shortened": "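Activation of heat shock element-controlled beta-lactamase expression is measured in HeLa cells by LiveBLAzer FRET fluorescence, with compound exposure lasting 5 h at 37 C and substrate loading 2.5 h at room temperature.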"}
{"smiles": "CCN[C@@H]1C[C@H](N)[C@@H](OC2OC(CN)=CCC2N)[C@H](O)[C@H]1O[C@H]1OC[C@](C)(O)[C@H](NC)[C@H]1O", "note": "(stereo partly drawn)", "activation": "-1.49% [at 0.55 µM]"}
{"smiles": "CCN(Cc1ccccc1)c1ccccc1", "activation": "0.298%"}
{"smiles": "CN(C)CCN(C)CCN(C)C", "activation": "-1.46%"}
{"smiles": "CCN[C@H]1C[C@H](C)S(=O)(=O)c2sc(S(N)(=O)=O)cc21", "activation": "-0.79%"}
{"smiles": "O=C(CO)[C@@H](O)[C@H](O)[C@@H](O)CO", "activation": "-0.225%"}
{"experiment": "qHTS assay to identify small molecule agonists of the peroxisome proliferator-activated receptor delta (PPARd) signaling pathway - cell viability counter screen (AID 743211); note: nearly all actives have a fitted effect of over 55% in size", "settings": "PPARd-bla HEK293H viability, CellTiter-Glo luminescence, 17 h; series mostly up to 62.6 µM; activity change, negative = cytotoxicity: at the top concentration", "procedure,_shortened": "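PPARd-bla HEK293H cells (3000/well) were pre-incubated 5 h at 37 C, then exposed to compound for 17 h at 37 C. After 2 h with LiveBLAzer substrate, CellTiter-Glo was added to the same wells; luminescence read after 30 min at room temperature.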"}
{"smiles": "O=Cc1cccc(Br)c1", "activity change, negative = cytotoxicity": "2.14% [at 81.1 µM]"}
{"smiles": "CN1[C@@H]2CC[C@H]1CC(OC(=O)C(O)c1ccccc1)C2", "note": "(stereo partly drawn)", "activity change, negative = cytotoxicity": "0.977%"}
{"smiles": "CCCCCCCCN1CCCC1=O", "activity change, negative = cytotoxicity": "5.88%"}
{"smiles": "CC[N+](C)(CC)CCOC(=O)C1c2ccccc2Oc2ccccc21", "activity change, negative = cytotoxicity": "0.178%"}
{"smiles": "CCOC(=O)OC(C)OC1=C(C(=O)Nc2ccccn2)N(C)S(=O)(=O)c2ccccc21", "note": "(stereo not drawn)", "activity change, negative = cytotoxicity": "1.23%"}
{"smiles": "CCCCCCCC1CCCC1=O", "note": "(stereo not drawn)", "activity change, negative = cytotoxicity": "-10.9%"}
{"smiles": "CC(CO)(CO)[N+](=O)[O-]", "activity change, negative = cytotoxicity": "-6.75%"}
{"smiles": "CCCc1ncc(C[n+]2ccccc2C)c(N)n1", "activity change, negative = cytotoxicity": "0.0891%"}
{"smiles": "CC(C)(C)C(=O)Oc1ccc(S(=O)(=O)Nc2ccccc2C(=O)NCC(=O)O)cc1", "activity change, negative = cytotoxicity": "-3.02%"}
{"smiles": "Cc1ccc(-c2ncc(Cl)cc2-c2ccc(S(C)(=O)=O)cc2)cn1", "activity change, negative = cytotoxicity": "4.88%"}
{"smiles": "CC(CC=O)CC(C)(C)C", "note": "(stereo not drawn)", "activity change, negative = cytotoxicity": "2.63%"}
{"smiles": "C[N+]1(C)[C@@H]2CC(OC(=O)[C@H](CO)c3ccccc3)C[C@H]1[C@@H]1O[C@@H]12", "note": "(stereo partly drawn)", "activity change, negative = cytotoxicity": "0.42%"}
{"smiles": "CC(=O)c1ccc2ccccc2c1", "activity change, negative = cytotoxicity": "1.84%"}
{"smiles": "CCCCc1ccc2c(n1)[C@@H](c1ccc(OC)cc1C[C@H](C)C(=O)O)[C@H](C(=O)O)[C@H]2c1ccc2c(c1)OCO2", "activity change, negative = cytotoxicity": "12.8%"}
{"smiles": "CN(C)[C@@H]1C(=O)C(C(=O)NCN2CCCC2)=C(O)[C@@]2(O)C(=O)C3=C(O)c4c(O)cccc4[C@@](C)(O)C3C[C@@H]12", "note": "(stereo partly drawn)", "activity change, negative = cytotoxicity": "1.82%"}
{"smiles": "NS(=O)(=O)Cc1noc2ccccc12", "activity change, negative = cytotoxicity": "11.6%"}
{"smiles": "CCOC(=O)C1=NOC(c2ccccc2)(c2ccccc2)C1", "activity change, negative = cytotoxicity": "3.84%"}
{"smiles": "CC/C=C\\CCOC(C)OCC", "note": "(stereo not drawn)", "activity change, negative = cytotoxicity": "-0.915%"}
{"smiles": "CC(=O)C1CCCCC1=O", "note": "(stereo not drawn)", "activity change, negative = cytotoxicity": "-16.1%"}
{"smiles": "CCC1C(=O)OCC1Cc1cncn1C", "note": "(stereo not drawn)", "activity change, negative = cytotoxicity": "1.51%"}
{"smiles": "O=S(=O)(O)c1cc(O)c(O)c(S(=O)(=O)O)c1", "activity change, negative = cytotoxicity": "0.256%"}
{"smiles": "CCCCCC(=O)OCCc1ccccc1", "activity change, negative = cytotoxicity": "4.56%"}
{"smiles": "CN(C)CCCN(C)CCCN(C)C", "activity change, negative = cytotoxicity": "1.89%"}
{"smiles": "COc1ccc2cc1Oc1cc3c(cc1OC)CC[N+](C)(C)[C@H]3Cc1ccc(cc1)Oc1c(OC)c(OC)cc3c1[C@@H](C2)[N+](C)(C)CC3", "activity change, negative = cytotoxicity": "-2.66%"}
{"smiles": "CCN[C@@H]1C[C@H](N)[C@@H](OC2OC(CN)=CCC2N)[C@H](O)[C@H]1O[C@H]1OC[C@](C)(O)[C@H](NC)[C@H]1O", "note": "(stereo partly drawn)", "activity change, negative = cytotoxicity": "7.95% [at 0.55 µM]"}
{"smiles": "O=[N+]([O-])c1ccc(/C=N\\O)o1", "activity change, negative = cytotoxicity": "-5.32%"}
{"smiles": "CN(C)CCN(C)CCN(C)C", "activity change, negative = cytotoxicity": "-11.8%"}
{"smiles": "O=C(CO)[C@@H](O)[C@H](O)[C@@H](O)CO", "activity change, negative = cytotoxicity": "10.8%"}
